Here are results for 7 molecules from PubChem BioAssay (NCI).

Compounds without any hit were thinned out: in the full panel of roughly 83,000, 20% have a hit.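 Cell lines were cultured in 96-well plates, exposed to a single compound concentration, and assessed for percent growth 48 hours later.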 Values without a mark were called inactive. Activity calls are given as the source filed them. How the source made its calls: active means growth percent below 10; inactive means the rest.

Some test systems named below: DU-145 prostate; K-562 leukemia; MALME-3M melanoma; MDA-MB-231 breast; RXF 393 renal; SF-268 CNS; SF-295 CNS; SF-539 CNS; UACC-257 melanoma; M14 melanoma; HCT-15 colon; HT29 colon; SNB-75 CNS; SNB-19 CNS; U251 CNS; PC-3 prostate; SK-MEL-5 melanoma; UACC-62 melanoma; LOX IMVI melanoma; SK-MEL-28 melanoma.
Assay in all cases: NCI-60 one-dose screen, 48 h (100 = growth as untreated, 0 = no growth, -100 = all killed)
Conditions in all cases: 10 µM unless noted

With `O=C(CSC(=S)n1cnnc1)NC(=O)c1ccccc1`, the growth was 105% with DU-145 prostate; 89.8% in the assay with K-562 leukemia; 98.4% with MALME-3M melanoma; 112% in the assay on MDA-MB-231 breast; 120% in the assay on RXF 393 renal; 98.6% with SF-268 CNS. Also, the growth is 106% in the assay on SF-295 CNS; 100% in the assay on SF-539 CNS; 113% in the assay on UACC-257 melanoma; 98.1% in the assay on M14 melanoma; 107% in the assay with HCT-15 colon; 104% in the assay with HT29 colon. Besides, the growth with SNB-75 CNS is 95%; in the assay with SNB-19 CNS, 109%; in the assay on U251 CNS it was 116%; in the assay with PC-3 prostate it was 102%; with SK-MEL-5 melanoma it was 109%; in the assay on UACC-62 melanoma, 110%. Besides, the results for the growth in the assay with LOX IMVI melanoma and in the assay on SK-MEL-28 melanoma were 97% and 113%, respectively.

For the molecule `COc1ccc(/C=C/C(=O)c2cccc(OCCCCOc3cccc(C(=O)/C=C/c4ccc(OC)c(OC)c4)c3)c2)cc1OC`, the growth is 83.3% in the assay on DU-145 prostate; 50.7% with K-562 leukemia; 77.7% in the assay with MALME-3M melanoma; 87.7% in the assay with MDA-MB-231 breast; 79.1% with RXF 393 renal; 76.2% in the assay with SF-268 CNS. Also, the growth with SF-295 CNS is 47%; in the assay on SF-539 CNS it was 87.7%; in the assay on UACC-257 melanoma, 57.1%; in the assay on M14 melanoma, 78.6%; in the assay on HCT-15 colon it was 80.9%; with HT29 colon, 92%. In addition, the growth in the assay on SNB-75 CNS is 67.8%; in the assay with SNB-19 CNS, 81.6%; with U251 CNS it was 84.8%; with PC-3 prostate it was 67%; in the assay with SK-MEL-5 melanoma it was 9.83% (active); in the assay on UACC-62 melanoma it was 57.7%. Moreover, the growth with LOX IMVI melanoma is 61.7%; in the assay on SK-MEL-28 melanoma, 86%.

Take `COc1cc(NS(=O)(=O)c2ccc(-c3cnc(C4CC4)o3)cc2)ccc1F`: the growth is 23% in the assay with DU-145 prostate; 12.2% in the assay on K-562 leukemia; 55.8% in the assay on MALME-3M melanoma; 24.2% in the assay on MDA-MB-231 breast; 12.4% in the assay with RXF 393 renal; 55.7% in the assay on SF-268 CNS. In addition, the growth with SF-295 CNS was 15.6%; in the assay on SF-539 CNS, 1.5% (active); in the assay with UACC-257 melanoma it was 69%; with M14 melanoma, 19%; in the assay on HCT-15 colon, 20.9%; with HT29 colon, 2.64% (active). Also, the growth in the assay with SNB-75 CNS is -15.8% (active); in the assay with SNB-19 CNS it was 25.6%; in the assay with U251 CNS, 22.1%; in the assay with PC-3 prostate, 33.9%; with SK-MEL-5 melanoma it was 15.5%; in the assay on UACC-62 melanoma, 31.6%. Moreover, the growth in the assay with LOX IMVI melanoma is 35%; in the assay on SK-MEL-28 melanoma it was 65.2%.

For the molecule `COc1ccc(-c2nc3cc(C(=O)NCc4ccccc4)ccc3n2C2CCCCC2)cc1`, the growth with DU-145 prostate is 82.8%; in the assay with K-562 leukemia it was 41.1%; with MALME-3M melanoma, 102%; in the assay with MDA-MB-231 breast, 77.5%; in the assay with RXF 393 renal, 90.2%; with SF-268 CNS, 79.4%. The growth is 51% with SF-295 CNS; 60.2% in the assay with SF-539 CNS; 96.7% with UACC-257 melanoma; 78.1% in the assay with M14 melanoma; 10% in the assay with HCT-15 colon; 28.1% with HT29 colon. For the same molecule, the growth was 64.3% with SNB-75 CNS; 98.2% with SNB-19 CNS; 68.2% with U251 CNS; 85.3% in the assay with PC-3 prostate; 38.6% in the assay with SK-MEL-5 melanoma; 91% in the assay with UACC-62 melanoma. Further, the growth was 53.9% with LOX IMVI melanoma and 92.7% in the assay on SK-MEL-28 melanoma.

For the molecule `CCCc1c(OC(=O)c2ccccc2)nc2[nH]c(=O)sc2c1C`, the growth in the assay with DU-145 prostate was 106%; with K-562 leukemia, 112%; in the assay on MALME-3M melanoma, 95.1%; in the assay on MDA-MB-231 breast, 104%; in the assay with RXF 393 renal, 101%; in the assay with SF-268 CNS it was 97.1%. Moreover, the growth in the assay on SF-295 CNS is 102%; in the assay on SF-539 CNS, 99%; in the assay on UACC-257 melanoma, 98.5%; in the assay with M14 melanoma it was 99.4%; with HCT-15 colon it was 98.3%; with HT29 colon it was 104%. Besides, the growth is 88.9% in the assay with SNB-75 CNS; 96% in the assay on SNB-19 CNS; 97.7% in the assay with U251 CNS; 97.2% in the assay on PC-3 prostate; 98% in the assay with SK-MEL-5 melanoma; 88.8% in the assay on UACC-62 melanoma. Moreover, the growth was 98.3% with LOX IMVI melanoma and 104% in the assay on SK-MEL-28 melanoma.

For the molecule `O=C(Nn1c2c(sc1=NC1CC1)C(=O)c1ccccc1C2=O)c1cc2ccc1CCc1ccc(cc1)CC2`, the growth with DU-145 prostate was 33.2%; in the assay on K-562 leukemia it was 25.9%; in the assay on MALME-3M melanoma, -64.3% (active); in the assay on MDA-MB-231 breast, 15.4%; in the assay with RXF 393 renal, 53.7%; in the assay on SF-268 CNS it was 45.2%. Further, the growth with SF-295 CNS is 79.6%; in the assay on SF-539 CNS it was 5.17% (active); in the assay on UACC-257 melanoma, -28.6% (active); with M14 melanoma, -21.8% (active); in the assay with HCT-15 colon, 2.79% (active); in the assay with HT29 colon, 108%. Further, the growth was -10.4% (active) in the assay with SNB-75 CNS; 33.7% in the assay on SNB-19 CNS; 32.6% with U251 CNS; 30.7% in the assay with PC-3 prostate; -77.6% (active) in the assay on SK-MEL-5 melanoma; -12.4% (active) in the assay with UACC-62 melanoma. For the same molecule, the results for the growth with LOX IMVI melanoma and in the assay with SK-MEL-28 melanoma were 0.512% (active) and 40.2%, respectively.

In the case of `Nc1n[nH]c2cccc(C#Cc3cccc(NC(=O)c4cc(F)cc(C(F)(F)F)c4)c3)c12`, the growth in the assay on DU-145 prostate is 97.9%; with K-562 leukemia, 9.27% (active); with MALME-3M melanoma, 53%; in the assay on MDA-MB-231 breast, 48.1%; in the assay on RXF 393 renal it was 62.8%; with SF-268 CNS, 73.6%. Also, the growth in the assay on SF-295 CNS was 81.3%; with SF-539 CNS, 44%; in the assay with UACC-257 melanoma, 88.5%; in the assay on M14 melanoma, 41.9%; in the assay with HCT-15 colon, 74.4%; in the assay with HT29 colon, 48.3%. Besides, the growth in the assay on SNB-75 CNS was 98.6%; in the assay with SNB-19 CNS, 104%; with U251 CNS, 93.7%; with PC-3 prostate, 64.1%; in the assay with SK-MEL-5 melanoma, 71.7%; in the assay with UACC-62 melanoma, 48.1%. In addition, the growth with LOX IMVI melanoma was 37%; in the assay on SK-MEL-28 melanoma, 66.8%.
